Laboratory results taken from PubChem BioAssay.
Activity calls are given as the source filed them. Unless noted, the rule behind the calls is not given here.

Columns and labels:
[1] = tested on: Wnt5a (protein binding on small-molecule microarray); assay: Wnt5a binders on small-molecule microarray, primary screen, biophysical, 635/667 nm fluorescence (AID 1142); conditions: 635 nm fluorescence, higher = more signal;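 note: fluorescence read at 667 nm with signal to noise per printed feature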
[2] = cell viability in Huh7 cells, primary screen, cytotoxicity control for HCV replication inhibitor project, CellTiter-Glo luminescence, basal, 48 h (AID 1143); conditions: Huh7 HCV replicon, higher = more signal, called active from +8 up or from −8 down;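 note: Huh7 hepatoma cells carrying a hepatitis C replication reporter with no stimulus; test concentration not given here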
[3] = P. aeruginosa biofilm formation inhibitors, primary screen, PAO1 strain, BacTiter-Glo luminescence, LB-PBS (AID 1144); conditions: 12 h, higher = more signal
[4] = CREB reporter modulators without forskolin, primary screen, cell-based, PC12, CRE-LacZ reporter, unstimulated (AID 1145); conditions: no forskolin, luminescence, 4.5 h, higher = more signal, called active from +8 up or from −8 down
[5] = CREB reporter modulators under forskolin, primary screen, cell-based, PC12, CRE-LacZ reporter, forskolin-stimulated (AID 1146); conditions: luminescence, 4.5 h, higher = more signal, called active from +8 up or from −8 down;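 note: PC12 cells with 6xCRE LacZ reporter stimulated by forskolin 10 µM; beta-galactosidase reporter signal reflecting CREB driven transcription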
[6] = target: Streptavidin (Streptomyces avidinii) (UniProt P22629); assay: streptavidin binders on small-molecule microarray, primary screen, artefact control for SMM compound annotation, biophysical, 635/667 nm fluorescence (AID 1147); conditions: streptavidin binding, higher = more signal;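 note: signal reflects streptavidin binding to arrayed compounds as a control protein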
[7] = small-molecule binders of probe aInhba, primary screen, biochemical, small-molecule microarray, 635/667 nm fluorescence (AID 1148); conditions: higher = more signal;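 note: score merges 667nm spot fluorescence with signal-to-noise for antibody binding to printed compounds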
Torsin-1A (Homo sapiens) [8] = target: Torsin-1A (Homo sapiens) (UniProt O14656); assay: torsin A binders from cell lysate, primary screen, small-molecule microarray, wild-type, 635/667 nm (AID 1149); conditions: COS7 hTOR1A-WT lysate, 635 nm fluorescence, higher = more signal
Torsin-1A (Homo sapiens) [9] = target: Torsin-1A (Homo sapiens) (UniProt O14656); assay: small-molecule binders of mutant TOR1A in lysate, primary screen, cell lysate, small-molecule microarray, COS7 lysate, 635/667 nm fluorescence (AID 1150); conditions: COS7 hTOR1A mutant lysate, 635 nm fluorescence, higher = more signal;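 note: score pools 667 nm emission and signal to noise measuring lysate protein binding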
[10] = tested on: Sonic hedgehog protein (Shh); assay: small-molecule binders of Shh protein, primary screen, biochemical, small-molecule microarray, 635/667 nm fluorescence (AID 1151); conditions: small-molecule microarray binding, 635 nm fluorescence; higher = more signal;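 note: Shh protein binding to compounds spotted on small-molecule microarray slides; score combines spot fluorescence intensity with signal-to-noise across triplicate slides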

Chain of Torsin-1A (Homo sapiens) (O14656 whole entry, looked up): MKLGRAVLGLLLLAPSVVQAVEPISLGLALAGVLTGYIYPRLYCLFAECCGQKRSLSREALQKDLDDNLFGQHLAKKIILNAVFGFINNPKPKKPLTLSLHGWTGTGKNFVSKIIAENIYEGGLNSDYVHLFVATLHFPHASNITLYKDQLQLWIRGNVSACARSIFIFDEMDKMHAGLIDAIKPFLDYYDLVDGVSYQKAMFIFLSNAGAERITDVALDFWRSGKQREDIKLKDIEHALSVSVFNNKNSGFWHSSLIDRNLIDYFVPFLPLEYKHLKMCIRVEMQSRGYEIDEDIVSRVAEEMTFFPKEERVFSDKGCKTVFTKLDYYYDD
Chain of Streptavidin (Streptomyces avidinii) (P22629 whole entry, looked up): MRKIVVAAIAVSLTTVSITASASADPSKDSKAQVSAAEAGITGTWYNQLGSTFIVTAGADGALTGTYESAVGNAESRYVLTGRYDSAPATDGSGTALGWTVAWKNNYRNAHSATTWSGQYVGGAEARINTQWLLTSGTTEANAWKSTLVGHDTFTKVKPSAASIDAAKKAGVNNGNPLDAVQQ

SMILES	composite z-score [1]	z-score [2]	z-score [3]	z-score [4]	z-score [5]	composite z-score [6]	composite z-score [7]	composite z-score (Torsin-1A (Homo sapiens) [8])	composite z-score (Torsin-1A (Homo sapiens) [9])	composite z-score [10]
CC(C)CON=C1C[C@@H](O)[C@@H](O)[C@@H]2[C@@H]3C(=O)N(C4CCCCC4)C(=O)[C@@H]3CC[C@@H]12	-0.146	-0.82 (inactive)	-0.342 (inactive)	0.156 (inactive)	0.147 (inactive)	0.115	-0.128	-0.792	-0.0797	-0.318
C#CCCCON=C1C[C@@H](O)[C@@H](O)[C@@H]2[C@@H]3C(=O)N(C(C)(C)C)C(=O)[C@@H]3CC[C@H]12	-0.19	0.0285 (inactive)	0.189 (inactive)	0.608 (inactive)	0.0692 (inactive)	0.941	0.0228	-0.309	-0.123	-0.914
Cn1c(=O)n2n(c1=O)[C@H]1[C@H](O)[C@@H]3O[C@@H]3C(=NOCc3ccccc3)[C@H]1CC2	-0.279	0.637 (inactive)	-0.53 (inactive)	-0.0211 (inactive)	0.383 (inactive)	-0.178	-0.183	-0.223	0.0523	0.378
CCN1C(=O)[C@H]2[C@H]3[C@H](O)[C@H](O)CC(=O)[C@H]3CC[C@H]2C1=O	0.113	0.89 (inactive)	-0.212 (inactive)	-0.293 (inactive)	-0.733 (inactive)	-0.0154	-0.225	1.06	0.386	0.593
O=C1[C@H]2[C@H]3[C@H](O)[C@H](O)CC(=NOCc4ccccc4)[C@@H]3CC[C@H]2C(=O)N1C[C@@H]1CCCO1	0.0388	0.379 (inactive)	-0.614 (inactive)	-0.115 (inactive)	0.105 (inactive)	0.632	-0.157	0.304	0.198	0.317
CCc1cc2c(nc1CC)CCN(CCC(C)=NO[C@@H](C)c1cn([C@H](CO)Cc3ccccc3)nn1)C2	-0.144	-0.519 (inactive)	0.434 (inactive)	-0.892 (inactive)	-1.03 (inactive)	0.453	-0.0087	1.1	0.216	0.961
COc1ccc(COC(=O)NN=C2C[C@@H](O)[C@@H](O)[C@@H]3[C@@H]4C(=O)N(c5ccc(F)cc5F)C(=O)[C@@H]4CC[C@H]23)cc1	0.118	-1.64 (inactive)	-0.597 (inactive)	-1.02 (inactive)	0.454 (inactive)	1.19	-0.0719	-0.309	0.627	-1.52
CCCCc1nc2c(c3c1C[C@H](C)OC3)CN(CCOc1ccccc1)CC2	0.0426	-1.65 (inactive)	-2.34 (inactive)	7.15 (inactive)	-1.03 (inactive)	0.501	-0.1	0.599	-0.0271	1.32
CC=CC1=C(CO)C(=O)[C@@H]2O[C@@H]2C1=O	0.189	-1.02 (inactive)	-0.36 (inactive)	0.0178 (inactive)	3.64 (inactive)	-0.842	-0.128	0.0039	-0.579	1.72
CO[C@H]1COC(=O)CCC[C@@H](C)[C@H](OC)COC(=O)[C@@H](C)NC(=O)CC=C[C@@H]1C	-0.183	-2.74 (inactive)	-0.231 (inactive)	-0.58 (inactive)	-0.041 (inactive)	-0.429	-0.152	2.63	1.5	2.1
COc1ccc(O[C@@H]2[C@H](O)CO[C@@H]2C=Cc2ccccc2)cc1	0.059	-2.79 (inactive)	-0.828 (inactive)	-0.613 (inactive)	-0.736 (inactive)	-0.0696	-0.128	-0.071	0.55	0.503
COc1ccc(COC(=O)NN=C2C[C@@H](O)[C@@H](O)[C@@H]3[C@@H]4C(=O)N(c5cccc(Oc6ccccc6)c5)C(=O)[C@@H]4CC[C@@H]23)cc1	-0.365	-0.201 (inactive)	0.791 (inactive)	2.15 (inactive)	0.087 (inactive)	0.519	-0.162	0.574	-0.101	-1.38
CO[C@H]1COC(=O)[C@@H]2CCCN2C(=O)CC=C[C@@H](C)[C@H](OC)COC(=O)[C@@H](OCc2ccccc2)C=C[C@@H]1C	-0.0628	-3.36 (inactive)	-0.576 (inactive)	1.15 (inactive)	-0.166 (inactive)	-0.0601	-0.407	1.32	0.855	1.89
CCOC(=O)[C@H](Cc1ccccc1)NC(=O)CCC1CC(OC(=O)NCc2ccc3c(c2)OCO3)CC2(CCCC(COC(=O)NCCC(C)C)O2)O1 (stereo not given in full)	0.403	-1.05 (inactive)	-0.749 (inactive)	-0.254 (inactive)	0.0924 (inactive)	0.789	0.0471	0.399	0.418	1.74
COC(=O)CC=C[C@@H](C)[C@@H](C=NO[C@@H](C)c1cn([C@H](CO)Cc2ccccc2)nn1)NS(=O)(=O)c1ccc(C)cc1	0.062	-0.35 (inactive)	0.606 (inactive)	3.99 (inactive)	-0.0697 (inactive)	0.0525	0.0928	0.945	0.997	0.685
Cc1cc2c(nc1C)CCCN2CC(O)CN1CCCc2nc(C)c(C)cc21	0.424	0.135 (inactive)	0.051 (inactive)	-0.704 (inactive)	-0.875 (inactive)	0.209	0.141	0.482	1.95	0.639
CCCCC#C[C@@H]1C=C[C@H](OC(C)=O)[C@@H](COC(C)=O)O1	0.03	-4.37 (inactive)	0.713 (inactive)	-0.976 (inactive)	2.86 (inactive)	0.202	-0.154	0.568	0.234	0.437
CCOC(=O)[C@H](CC(C)C)NC(=O)CCC1CC(OC(=O)NCc2cccc3ccccc23)CC2(CCCC(COC(=O)NCC3CCCCC3)O2)O1 (stereo not given in full)	-0.0639	-4.12 (inactive)	-0.306 (inactive)	0.0178 (inactive)	1.6 (inactive)	0.405	-0.0962	-0.192	0.528	1.06
COc1cccc([C@H]2Oc3ccc(OC)cc3C(=NO[C@@H]3O[C@H](COC(C)=O)[C@@H](OC(C)=O)[C@H](OC(C)=O)[C@H]3OC(C)=O)[C@@H]2O)c1	0.186	-0.202 (inactive)	0.0537 (inactive)	0.336 (inactive)	0.38 (inactive)	-0.0198	-0.163	0.29	0.461	0.149
CO[C@H](C1CCCCC1)[C@H](C)C=CCC(=O)OCCCc1ccccc1	-0.125	0.419 (inactive)	-0.294 (inactive)	0.248 (inactive)	-0.468 (inactive)	0.203	-0.416	0.113	0.171	-0.057
CON=CC[C@@H]1C=C[C@H](OC(C)=O)[C@@H](COC(C)=O)O1	0.474	0.544 (inactive)	0.667 (inactive)	-0.403 (inactive)	0.46 (inactive)	-0.0091	0.102	0.611	0.592	0.783
CC(C)(C)N1C(=O)[C@H]2[C@H]3[C@H](O)[C@H](O)CC(=NO[C@@H]4O[C@H](CO)[C@@H](O)[C@H](O)[C@H]4O)[C@H]3CC[C@H]2C1=O	0.0479	-2.05 (inactive)	0.745 (inactive)	-0.656 (inactive)	-0.0093 (inactive)	-0.132	0.179	0.462	0.0791	0.345
CCOC(=O)CCN1C(=O)[C@H]2[C@H]3[C@H](O)[C@H](O)CC(=NNC(=O)OCc4ccccc4)[C@@H]3CC[C@H]2C1=O	0.109	0.13 (inactive)	-0.143 (inactive)	0.161 (inactive)	-0.244 (inactive)	0.551	-0.218	0.701	0.672	1.26
CO[C@H]1COC(=O)CC=C[C@H](C)[C@@H](OC)COC(=O)[C@@H](C)COC(=O)CC=C[C@@H]1C	-0.545	-1.66 (inactive)	0.0344 (inactive)	-0.292 (inactive)	-1.02 (inactive)	-0.411	-0.331	2.79	2.2	2.12
CCCCC#C[C@@H]1C=C[C@H](Oc2cc(OC)c(OC)c(OC)c2)[C@@H](COC(=O)OCC)O1	-0.282	-0.721 (inactive)	-0.264 (inactive)	2 (inactive)	-0.684 (inactive)	-0.523	-0.173	-0.0251	-0.361	0.375
CCOC(=O)[C@H](Cc1ccccc1)NC(=O)CCC1CC(OC(=O)NCCc2ccc(F)cc2)CC2(CCCC(COC(=O)NCC3CCCCC3)O2)O1 (stereo not given in full)	0.0457	-0.224 (inactive)	-1.12 (inactive)	0.29 (inactive)	0.624 (inactive)	0.644	0.0074	0.846	0.438	1.23
CC(=O)OC[C@H]1OC(ON=CC[C@@H]2C=C[C@H](OC(C)=O)[C@@H](COC(C)=O)O2)[C@H](OC(C)=O)[C@@H](OC(C)=O)[C@@H]1OC(C)=O (stereo not given in full)	0.066	-0.697 (inactive)	-0.133 (inactive)	0.327 (inactive)	0.915 (inactive)	0.559	-0.126	0.37	0.877	-0.499
CC(=O)OC[C@H]1O[C@H](CC=NO[C@H](C)c2cn([C@H](CO)Cc3ccccc3)nn2)C=C[C@@H]1OC(C)=O	0.315	0.089 (inactive)	-0.738 (inactive)	0.839 (inactive)	0.731 (inactive)	1.35	-0.218	0.56	0.579	0.805
CCOC(=O)[C@H](CC(C)C)NC(=O)CCC1CC(OC(=O)NCc2cccc3ccccc23)CC2(CCCC(COC(=O)NCCC(C)C)O2)O1 (stereo not given in full)	0.0463	-2.6 (inactive)	-1.52 (inactive)	0.563 (inactive)	-0.535 (inactive)	-0.589	-0.0736	-0.0418	0.185	0.784
